Test results published in PubChem BioAssay (NCI).
Compounds without any hit were thinned out: in the full panel of roughly 83,000, 20% have a hit.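 96-well plates, one dose, 48 hours. Percent growth reported; active if below 10.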 Unmarked numbers belong to inactive results. The source made the active and inactive calls.

Experiments:
Assay in all cases: NCI-60 one-dose screen, 48 h (100 = growth as untreated, 0 = no growth, -100 = all killed)
Details in all cases: 10 µM unless noted
BT-549 breast = tested on: BT-549 breast
MDA-MB-435 melanoma = tested on: MDA-MB-435 melanoma
SW-620 colon = tested on: SW-620 colon
MCF7 breast = tested on: MCF7 breast
HCT-116 colon = tested on: HCT-116 colon
HCC-2998 colon = tested on: HCC-2998 colon
KM12 colon = tested on: KM12 colon
T-47D breast = tested on: T-47D breast

SMILES | growth (BT-549 breast) | growth (MDA-MB-435 melanoma) | growth (SW-620 colon) | growth (MCF7 breast) | growth (HCT-116 colon) | growth (HCC-2998 colon) | growth (KM12 colon) | growth (T-47D breast)
COc1cc(CNC(=O)CCSc2nc3ccccc3c(=O)n2Cc2cc(OC)c(OC)c(OC)c2)cc(OC)c1OC | 48.3% | -28.7% (active) | 23.9% | 15.4% | 17% | 86% | 17.3% | –
CN1CCN(CCCOc2ccc3nc(Nc4ccc(C(F)(F)F)c(Cl)c4)ccc3c2)CC1 | 80.9% | -74.9% (active) | -70.4% (active) | -69.5% (active) | – | -71.1% (active) | -14.3% (active) | 39.9%
COc1cc(OC)c(C(=O)/C=C/c2ccc(C(F)(F)F)cc2)c(OC)c1 | -3.68% (active) | 23.8% | 9.97% (active) | 19.7% | – | 85% | 36.6% | 26.6%
CC(=O)Nc1ccc(S(=O)(=O)NC(CCC(=O)Nc2ccc(Cl)cc2)C(=O)O)cc1 (stereo not given) | – | 85.2% | 99.6% | 84.8% | 102% | 103% | 94.5% | 80.4%
O=S(=O)(NCCCNc1nccc(-c2c(-c3ccc(O)cc3)nc3sccn23)n1)c1ccc(F)cc1 | 14% | -17.9% (active) | 9.69% (active) | 6.45% (active) | – | -10.7% (active) | 11.9% | -5.79% (active)
COc1cc(-c2csc(NC(=O)c3cc(C(F)(F)F)cc(C(F)(F)F)c3)n2)cc(OC)c1OC | 18.7% | 28.6% | 44% | 18.4% | 14.4% | 31% | 22.1% | –
CSc1ccccc1C#C/C=C\C#Cc1ccccc1N1CCCC1=O | 69.7% | 8.9% (active) | 26.9% | 37.6% | 34.4% | 50.2% | 44.4% | –
COc1ccc(/C=C/C(=O)c2cccc(B(O)O)c2)cc1O | 13.9% | – | 9.61% (active) | 24.3% | 3.16% (active) | 54.3% | 3.44% (active) | 32.4%
O=C(O)c1cn(C2CC2)c2cc(N3CCN(S(=O)(=O)c4ccc(Cl)c(Cl)c4)CC3)c(F)cc2c1=O | -4.65% (active) | 13% | 20.7% | 13.5% | – | 24.8% | 14.6% | 16.3%
NS(=O)(=O)c1ccc(NCC(=O)Nc2ccc(-c3nc4ccccc4s3)cc2)cc1 | 14.5% | 77% | 63.7% | 27.6% | 25.1% | 87.6% | 61.6% | –
O=C1CCCCN1CCCCC#Cc1ccccc1C#Cc1ccccn1 | 117% | 98.1% | 103% | 109% | – | 88.5% | 111% | 92.9%
CC(=O)Nc1ccc(S(=O)(=O)N2C(=O)CCC2C(=O)Nc2ccc(Br)cc2)cc1 (stereo not given) | – | 27.6% | 38.2% | 9.58% (active) | – | 49.4% | 23.1% | 1.46% (active)
O=S(=O)(NCCCNc1cc(-c2cn(-c3ccccc3)nc2-c2cccc(O)c2)ccn1)c1cccc(F)c1 | 44.7% | 49.3% | 29.5% | 31.2% | – | 10.3% | 28.2% | 15.6%
COc1ccc(/C=c2\sc3n(c2=O)C2C(NN=3)N(C)C(=O)N2C)cc1 (stereo not given) | 75.3% | -60.6% (active) | 23.5% | 22.7% | 22.5% | 54.9% | 22.8% | –
O=C(N/N=C/c1c(Cl)cccc1Cl)c1ccccc1Nc1ccnc(C(F)(F)F)c1 | – | 82.9% | 86.3% | 46% | 64.9% | 71.5% | 74.7% | 51.8%
O=C(CSc1nc(-c2ccc(Cl)cc2)cn1-c1ccc(Cl)cc1)c1ccc(Br)cc1 | 94.1% | 91.5% | 89.3% | 83.9% | – | 89.6% | 88.5% | 69.6%
CC(C)(C)c1cn2cccc(C(=O)N3CCN(CC(=O)Nc4ccc(Cl)cc4C(=O)c4ccccc4Cl)CC3)c2n1 | -15.1% (active) | 63.4% | 60.6% | 43.8% | – | – | 54.2% | 31.8%
COc1ccc(C2=NN(c3ccc(S(N)(=O)=O)cc3)C(c3cn(-c4ccccc4)nc3-c3ccc(Cl)cc3)C2)cc1 (stereo not given) | – | 79.3% | 101% | 66.7% | 74.5% | 98.2% | 88.6% | 67.1%
O=S(=O)(NCCNc1cc(-c2cn(-c3ccccc3)nc2-c2ccccc2)ccn1)c1cccc2ccccc12 | 49.3% | 46.3% | 62.5% | 28.2% | – | 56.4% | 41.6% | 24.3%
O=c1cc(C2NCCc3c2[nH]c2ccccc32)c2c(ccc3ccccc32)o1 (stereo not given) | 82% | 81.7% | 59.6% | 81.8% | – | 78.1% | 63.5% | 59.1%
CCCCCCCCCCn1cc[n+](C)c1 | – | 7.98% (active) | 44.1% | 3.94% (active) | 17.6% | 31.1% | 14% | 24.6%
COC(=O)[C@H]1[C@H](OC)[C@@H](OC(=O)/C=C/c2ccncc2)CC2CN3CCc4c([nH]c5cc(OC)ccc45)[C@@H]3C[C@@H]21 (stereo not given in full) | – | 77.9% | 74% | 55.9% | 61.1% | 122% | 93.6% | 36.8%
COc1cc(/C=C\c2cc(OC)c(OC)c(OC)c2)cc(N/C=C\C(=O)c2c[nH]c3ccccc23)c1OC | 41.2% | 29.1% | -76% (active) | 4.09% (active) | – | 83.2% | 49.2% | -5.64% (active)
COc1cc(C2C=C(C)N=C3SC(C)=NN32)cc(OC)c1OC (stereo not given) | – | 112% | 112% | 91.6% | 106% | 107% | 102% | 92.3%
CCN1C(=O)N(CC)C2C1NN=c1s/c(=C\c3ccccn3)c(=O)n12 (stereo not given) | 80% | -62.1% (active) | 23.7% | 22.5% | 23.6% | 65.8% | 26% | –
CCC(=O)Oc1cc(/C=C/C(=O)O[C@H]2C[C@H]3CN4CCc5c([nH]c6cc(OC)ccc56)[C@@H]4C[C@@H]3[C@@H](C(=O)OC)[C@@H]2OC)ccc1OC | – | 67.1% | 83% | 48.2% | 53.3% | 115% | 95.3% | 60.6%
